# Assay outcomes as filed in PubChem.
# Hits are enriched below; roughly 17% of the tested compounds scored in any of these assays.
# HT1080-NT tox = qHTS for induction of synthetic lethality in tumor cells producing 2HG: qHTS for the HT-1080-NT fibrosarcoma cell line; HT-1080-NT fibrosarcoma viability, CellTiter-Glo ATP luminescence, 48 h; Potency, µM (doses to about 46.1 µM), for inactives: at the top dose activity, negative = less viability, usual class: cytotoxic; 1.6% of 360,000 active; AID 686970, 2013;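 further: NT is the 2HG producing partner of a matched IDH1 knockdown line; 0% = DMSO-treated cells and -100% = media-only wells without cells; nearly all actives have a fitted effect of over 55% in size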
#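 Viability of the 2HG-overproducing fibrosarcoma line after 48 hours of compound exposure at 37 degrees C was determined by luminescence with CellTiter-Glo, and concentration-effect curves were then fitted and categorized.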
# TGFb SMAD3 inh = qHTS for Inhibitors of TGF-b; Potency, µM (titrated, usually from 46.1 µM), without a hit: top-dose activity, negative = inhibition, hits mostly inhibitors; AID 588855, 2011; HepG2 CAGA-GFP TGF-b/SMAD3 reporter, GFP fluorescence, 18 h; TGF-beta stimulated, 500 pg/mL final; 1.2% of 410,000 active; further: on the % scale 0 is the no-effect control and ±100 the full control effect; nearly all actives have a fitted effect of over 65% in size
#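 Inhibition of TGF-beta-driven CAGA-GFP reporter expression in HEPG2 cells is measured by cellular GFP fluorescence after 18 h stimulation with 500 pg/mL recombinant TGF-beta in 1% FBS medium at 37 degrees C.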
# TDP1 cell CPT = qHTS for Inhibitors of human tyrosyl-DNA phosphodiesterase 1 (TDP1): qHTS in cells in presence of CPT. chicken DT40 Tdp1-/-;hTDP1 cells + 20 nM CPT, ATP luminescence, 48 h. Potency, µM (doses to about 46.2 µM), inactives show at the top dose activity change, negative = growth inhibition, most hits filed as inhibitors. 12% of 420,000 active; further: on the % scale 0 is the no-effect control and ±100 the full control effect; nearly all actives have a fitted effect of over 55% in size
#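 Chicken DT40 Tdp1-/- cells complemented with human TDP1, 400 cells/well, exposed to compounds plus 20 nM camptothecin for at least 48 h at 37 C; viability read as ATP content by CellTiter-Glo luminescence.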
# HT1080 IDH1KD tx = qHTS for induction of synthetic lethality in tumor cells producing 2HG: qHTS for the HT-1080-IDH1KD cell line. HT-1080 IDH1 knockdown viability, ATP luminescence, 48 h. Potency, µM (top dose mostly 46.1 µM), for inactives: at the top dose activity, negative = toxicity, most hits filed as cytotoxic. 2% of 360,000 active;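 further: 0% = DMSO wells and -100% = cell-free medium wells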
#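 Viability of IDH1-knockdown HT-1080 fibrosarcoma cells was assessed by CellTiter-Glo after 48 h at 37 °C with titrated compound; concentration-effect curves were classified by fit quality and response size.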
# HepG2 viability = qHTS for Inhibitors of TGF-b: Cytotox Counterscreen | HepG2 CAGA-GFP viability, ATP luminescence, 18 h | Potency, µM (titrated, usually from 46.1 µM), without a hit: at the highest dose activity change, negative = cytotoxicity, usual class: cytotoxic | 0.76% of 410,000 active
#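 CellTiter-Glo luminescence gave cytotoxicity after 18 hours at 37 degrees C. The cells were HepG2 CAGA-GFP in 1% FBS DMEM, stimulated with 500 pg/mL TGF-beta after compound addition. %Activity was normalised to no-cell wells (complete cell-killing) and DMSO (no toxicity), and curves were fitted and classified.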
# TDP1 cell noCPT = qHTS for Inhibitors of human tyrosyl-DNA phosphodiesterase 1 (TDP1): qHTS in cells in absence of CPT | DT40 Tdp1-/- hTDP1 cells, no CPT, ATP luminescence, 48 h | Potency, µM (series often up to 46.2 µM), for the others: at the top dose activity change, negative = growth inhibition, actives largely listed as inhibitors | 15% of 420,000 active | AID 686978, 2013; further: on the % scale 0 is the no-effect control and ±100 the full control effect; nearly all actives have a fitted effect of over 55% in size
#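 Cells were dispensed at 400 per well, compounds added by pin tool, plates incubated ≥48 hr at 37 °C, then CellTiter-Glo added for 30 min at room temperature before luminescence reading. Line: DT40 Tdp1-/- complemented with hTDP1; camptothecin omitted.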
# Numbers without * were called inactive; ? = inconclusive; . = no result given; [ ] = dose if it differs, or a comment. The call rests on the fitted dose curve; in most records, active means well fitted curve in the direction sought with a large enough effect; inconclusive means small, poorly fitted or top-dose-only effect, or another doubt; inactive means no such curve, though single readings can be large; an effect the other way counts as inactive or inconclusive. Potency means the concentration at half of the fitted maximal effect.
SMILES,HT1080-NT tox,TGFb SMAD3 inh,TDP1 cell CPT,HT1080 IDH1KD tx,HepG2 viability,TDP1 cell noCPT
CC(C)C(=O)NC(C)C(c1cccs1)N1CCN(c2ccccc2)CC1 (configuration not stated),14%,-2%,?,10%,3%,21µM*
COc1ccc(CCNCCC(c2ccccc2)c2ccccc2)cc1OC,-29%,?,18µM*,-29%,13µM*,18µM*
COc1ccc(C(N)c2csc(Nc3ccc(C(=O)NCCCO)cn3)n2)cc1 (configuration not stated),-8%,0%,?,0%,0%,?
Cc1ccc(S(=O)(=O)Nc2cc(Br)cc3cccnc23)cc1,.,?,.,.,-26%,.
CNC(=O)c1c(NC(=O)CS(=O)(=O)c2ccccc2)sc(C)c1C,3%,-8%,-9%,-4%,-11%,-28%
CCOc1ccc(OCCC(=O)N(CC(C)C)c2c(N)n(Cc3ccccc3)c(=O)[nH]c2=O)cc1,-6%,4%,-19%,-5%,-14%,0%
Cc1nc(C)c(C(=O)OCC(=O)NCc2ccccc2)s1,-1%,4%,5%,1%,6%,-29%
Cn1c(N)c(C#N)c(C#N)c1-c1ccccc1,-3%,16%,-12%,4%,11%,-22%
Cc1ccc(OCC(=O)Oc2c(C)cccc2C)cc1,17%,3%,-6%,-2%,0%,-5%
C=CCN(CC=C)C(=O)c1cccc(S(=O)(=O)N2c3ccccc3CC2C)c1 (configuration not stated),-2%,?,16µM*,-13%,-29%,16µM*
COc1cc([N+](=O)[O-])cc(/C=N/NC(=O)C(C)Nc2ccccc2C)c1O (configuration not stated),-28%,-13%,15µM*,?,-12%,18µM*
COC(=O)c1cc(-c2ccc(C)o2)nc2ccccc12,0%,?,7.3µM*,-8%,-13%,15µM*
COc1ccc(C(=O)C2CCCN(Cc3cccc4c3OCO4)C2)cc1OC (configuration not stated),?,-29%,?,-24%,-23%,9.2µM*
CCCCOCCCNC(=O)C[C@@H]1C[C@@]2(C(=O)OC)CC(C)(C)CC=C2N(Cc2ccccc2)C1=O,-23%,.,21µM*,-11%,.,?
COc1ccc(OC)c(-c2cc(Cl)c3c(c2)CC(CNC(=O)c2cccnc2SC)O3)c1 (configuration not stated),.,.,3%[9.04 µM],.,.,?
CCOC(=O)c1cnc2ccc(OC)cc2c1Nc1ccc(N2CCN(C)CC2)cc1,?,?,23µM*,23µM*,-20%,21µM*
COc1ccc2c(CNCc3cccs3)c(C(=O)O)n(Cc3cccc(F)c3)c2c1,.,2%,-8%,.,-34%,?
CCCC1=Nc2cc(C(=O)NCCOC)ccc2Sc2ccccc21,.,.,?,.,7%,0.58µM*
Cc1cc(C(=O)N2CCc3ccccc3C2)c(C)o1,9%,-13%,16µM*,10%,0%,?
Nc1ncnc2c1ncn2[C@@H]1O[C@H](C(=O)N(CCC2=CCCCC2)CC2CC2)[C@@H](O)[C@H]1O,3%,-1%,?,5%,-8%,16µM*
CN(Cc1ccccc1)C(=O)c1cccc(NC(=O)Cc2ccc(NC(=O)C3CCN(S(=O)(=O)c4cccc([N+](=O)[O-])c4)CC3)cc2)c1,2%,-6%,-26%,-5%,-39%,-27%
c1ccc(CCNc2ccccn2)nc1,1%,-11%,0%,0%,6%,2%
Cc1ccc2c(/C=C/c3ccc(N(C)C)cc3)ccnc2c1,.,?,11µM*,.,-33%,?
CCc1ccc(S(=O)(=O)NCc2ccc3c(c2)CCN3C(=O)c2ccc(C)cc2)cc1,.,-47%,7.3µM*,.,-21%,8.2µM*
Cc1cc(C)n(-c2ccc(C(=O)Nc3ccc(S(=O)(=O)N(C)C)cc3)cc2)n1,-19%,-13%,?,-13%,-38%,23µM*
SMILES,HT1080-NT tox,TGFb SMAD3 inh,TDP1 cell CPT,HT1080 IDH1KD tx,HepG2 viability,TDP1 cell noCPT
Cc1nc(-c2ccc(S(=O)(=O)N3CCN(c4ccccc4)CC3)cc2)co1,-1%,7%,-23%,0%,4%,?
O=C(C[n+]1cc(-c2ccc(Cl)cc2)n2c1CCC2)N1c2ccccc2Sc2ccccc21,-4%,-22%,9.2µM*,-11%,-35%,13µM*
COc1cccc(CNC(=O)CN2C(=O)N(c3c(C)cccc3C)S(=O)(=O)c3ccccc32)c1OC,.,0%,16µM*,.,-32%,16µM*
CN1CCN(C(=O)c2ccc(F)c(F)c2)CC1,11%,-5%,-2%,8%,-2%,11%
Cc1ccc(N2CCN(S(=O)(=O)c3ccc4c(c3)oc(=O)n4C)CC2C)cc1 (configuration not stated),-10%,-23%,?,-4%,-2%,-9%
COc1ccc2c(c1)[C@H]1[C@H](CO2)[C@H](c2ccccc2)[C@]2(C)C(=O)Nc3ccc(C)cc3C(=O)N12,-26%,12%,?,-16%,1%,?
c1ccc(C(c2nnnn2Cc2ccco2)N2CCN(c3nc4ccccc4s3)CC2)cc1 (configuration not stated),-9%,-2%,?,-15%,3%,15µM*
CC(C)CCNC(=O)CN(Cc1ccco1)C(=O)c1snc(C(N)=O)c1N,19%,6%,3%,24%,-9%,-17%
COc1cc2ccccc2cc1C(=O)Nc1ccc(Cl)c(-c2nc3ccccc3o2)c1,.,-14%,?,.,-12%,23µM*
